M4 PAM: CHRM4 positive allosteric modulation | P08173 | CHO-K1 hM4/Gqi5, Fluo-8 calcium fluorescence, ACh EC20; 0% = ACh EC20, 100% = maximal ACh | activation, % at 3 µM | actives 0.4% (n = 360,000) | AID 624126;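 active = activation above its plate's cutoff, the mean activation of sample wells plus 3 SD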
Target sequence (P08173 whole entry, looked up): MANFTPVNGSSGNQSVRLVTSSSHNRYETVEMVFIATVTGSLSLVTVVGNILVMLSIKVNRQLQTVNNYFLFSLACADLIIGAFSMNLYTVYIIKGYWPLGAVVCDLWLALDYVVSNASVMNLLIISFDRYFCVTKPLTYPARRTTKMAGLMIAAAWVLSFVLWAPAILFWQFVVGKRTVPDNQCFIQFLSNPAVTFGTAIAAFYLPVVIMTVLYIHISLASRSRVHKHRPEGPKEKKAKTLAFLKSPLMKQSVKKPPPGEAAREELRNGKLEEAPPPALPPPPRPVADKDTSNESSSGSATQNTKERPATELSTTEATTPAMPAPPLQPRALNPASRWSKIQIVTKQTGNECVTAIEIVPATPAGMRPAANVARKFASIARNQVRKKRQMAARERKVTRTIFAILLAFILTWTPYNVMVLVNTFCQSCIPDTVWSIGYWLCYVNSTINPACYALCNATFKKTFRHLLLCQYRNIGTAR
CHO-K1 Ca antag: M1 antagonist counterscreen hit in parental CHO-K1 cells | ATP-induced calcium, Fluo-8 fluorescence | inhibition, % at 3 µM | actives 0.6% (n = 360,000) | AID 602250;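 active = inhibition above a per-plate cutoff, the plate's mean sample inhibition plus 3 SD, cut at about 24% in these data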;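 also: 0% = DMSO plus EC80 ATP and 100% = DMSO alone without ATP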
CHRM4 agonist: agonists of human muscarinic M4 receptor (CHRM4). CHO-K1 hM4/Gqi5, Fluo-8 calcium fluorescence; vehicle 0%, full acetylcholine response 100%. activation, % at 3 µM. actives 0.14% (n = 360,000);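 active = activation above the run mean over all test wells plus 3 SD, cut at about 32% in these data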;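 also: peak over basal fluorescence ratio per well then scaled between controls; 0% = DMSO wells and 100% = acetylcholine at EC100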
CHO-K1 Ca PAM: nonselective activator or artifact in parental CHO-K1 calcium assay | AID 602247 | activation, % at 3 µM | ATP EC20, Fluo-8 calcium fluorescence; 0% at ATP EC20, 100% at ATP max | actives 0.02% (n = 360,000);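 active = activation above the run cutoff, the mean activation of all test compounds plus 3 SD, cut at about 40% in these data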;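 also: peak over basal fluorescence ratio in a 140 s read after ATP addition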
CHO-K1 Ca ag: M1 agonist counterscreen hit in parental CHO-K1 cells | activation, % at 3 µM | actives 0.48% (n = 360,000) | Fluo-8 calcium fluorescence; scaled to maximal ATP response, vehicle zero; in the data active = activation above about 15%;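 also: untransfected CHO-K1 host cells lacking M1 receptor as counterscreen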
M4 antag: blocks acetylcholine activation of human M4 receptor; actives 0.73% (n = 360,000); CHO-hM4 cells, ACh EC80, Fluo-8 calcium fluorescence; P08173; AID 624125; inhibition, % at 3 µM;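 active = inhibition above its plate's cutoff, the mean inhibition of sample wells plus 3 SD, cut at about 27% in these data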;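 also: 0% = acetylcholine EC80 with DMSO and 100% = DMSO without agonist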
Starred values were filed as active, the others as inactive. Compounds with a hit are over-represented: about 2% of the library has one in this group of screens.

SMILES	M4 PAM	CHO-K1 Ca antag	CHRM4 agonist	CHO-K1 Ca PAM	CHO-K1 Ca ag	M4 antag
Cc1csc2ncnc(NNC(=O)c3ccc(Cl)cc3)c12	-43.7	8.3	19.7	-12.4	18.8*	26.1
Cc1ccccc1OCC(=O)Nc1ccccc1N1CCC(C)CC1	-1.3	-12.3	-0.8	9.8	-0.9	-5.7
CN(Cc1ccc(Cl)cc1)C(=O)CNC(=O)C12CC3CC(CC(C3)C1)C2	12.3	-2.4	4.3	7.5	2.4	-3.6
C/C(=N/NC(=O)CNC(=O)c1ccc2c(c1)OCO2)c1ccc2c(c1)CCCC2	4.8	25.3*	-1.1	-17.0	-1.3	7.4
CCc1ccc(NC(=O)CN2CCc3ccccc3C2)cc1	-9.4	24.4*	-1.3	-6.7	-0.2	3.4
CC(=O)c1ccc2noc(-c3ccc(C)cc3)c2c1	1.3	-6.1	0.7	4.3	-0.3	-10.1
CSc1ncc2c(=O)[nH]c(-c3ccccc3)nc2n1	-8.5	-5.4	2.8	-11.3	1.6	0.2
CCOC(=O)CCc1c(C)c2ccc(OCC(=O)N(CC)CC)c(C)c2oc1=O	-15.3	0.7	-1.5	-3.6	1.2	35.7*
CCOC(=O)c1cnc2c(C)cccc2c1Nc1cccc(C(=O)O)c1	14.0	-16.8	1.6	0.9	-0.2	29.8*
COc1ccc(C2=NS(=O)(=O)N(C)C(C(=O)N3CCOCC3)=C2)cc1	-8.1	13.7	4.8	-0.9	0.6	0.2
O=C(CSCc1ccc(C(=O)O)cc1)Nc1ccc2ccccc2c1	12.8	5.1	1.5	-7.3	0.8	34.1*
O=C(c1cnn2c(C(F)F)cc(C3CC3)nc12)N1CCCC1	34.4*	-2.0	-2.9	-5.9	-1.0	20.9
CCOc1ccc(OCC)c(Nc2cc(C)nc3nc(C)nn23)c1	0.5	34.5*	-1.1	-10.9	0.0	-16.0
Nc1nc(-c2ccc3c(c2)CCCC3)c(CC(=O)O)s1	-15.1	-13.4	0.6	-12.6	-0.1	29.1*
O=C(NCc1ccccn1)c1ccc(Cl)c(S(=O)(=O)N2CCCCCC2)c1	5.9	-6.8	9.2	-4.6	5.5	-4.0
CN1OC[C@@H]2CN(C(=O)C(C)(C)C)[C@H](c3ccc(-c4cccnc4)cc3)C[C@@H]21	3.5	30.2*	1.4	-8.6	-0.3	-14.0
CC(=O)Nc1cc2c(cc1Cl)-c1ccccc1C2	3.3	25.7*	2.7	-12.7	0.7	-4.4
Cc1ccc(NC(=S)NC(=O)c2ccc(Br)o2)c(C)c1	-3.2	9.5	0.1	3.3	19.3*	2.8
CCOC(=O)c1ccccc1NC(=O)CSc1nc(N)cc(N)n1	9.3	-9.7	0.2	14.6	-0.1	-8.2
O=C(CN1CCCC1)NCc1ccccc1	-2.7	-14.6	0.9	28.9	1.0	5.1
CN(Cc1cccc2cnccc12)C(=O)CCc1nnc(CCc2ccccc2)o1	-1.1	0.5	6.2	16.3	16.7*	-11.8
CC(NCc1ccc(S(N)(=O)=O)cc1)C(=O)NCc1ccccc1 (centres undefined)	-0.4	-8.4	-0.2	7.3	0.1	7.9
NS(=O)(=O)c1cccc(NC(=O)c2cc(-c3cccs3)nc3ccccc23)c1	-22.2	-8.4	12.9	9.8	5.8	29.6*
CCN(CC)CCNC(=O)c1ccc(NC(=O)c2cccc(S(=O)(=O)N3c4ccccc4CC3C)c2)cc1 (centres undefined)	-15.9	12.8	1.1	-26.1	-0.3	97.1*
O=C(Nc1ccccc1)c1ccc(CN2CCc3ccccc3C2)cc1	-4.7	23.9*	1.8	-12.8	7.1	-0.8
SMILES	M4 PAM	CHO-K1 Ca antag	CHRM4 agonist	CHO-K1 Ca PAM	CHO-K1 Ca ag	M4 antag
CN(C(=O)COC(=O)c1ccc(=O)n(Cc2ccccc2)n1)C1CCS(=O)(=O)C1 (centres undefined)	3.0	-1.3	0.3	5.9	0.4	-6.6
CCOC(=O)C(=O)Nc1ccc(OCc2ccccc2)cc1	-4.4	1.9	7.1	-0.8	6.1	-2.7
CC(CNC(=O)CCCn1ncn2c(cc3occc32)c1=O)c1ccccc1 (centres undefined)	15.8*	-0.8	2.4	-9.8	0.2	-5.3
CCOc1ccccc1NC(=O)COC(=O)CCOc1cc(C)ccc1C	4.7	-1.6	0.7	-16.3	1.0	-3.2
COc1ccccc1CN1CC(C(=O)NCC2(O)CCCCC2)CCC1=O (centres undefined)	5.0	-8.7	1.5	9.4	0.9	-4.0
Cc1cnc(NC(=O)c2ccncc2)s1	1.9	-11.6	0.3	18.6	0.9	-2.5
CCNC(=S)N/N=C/c1ccc(OCC(=O)Nc2ccc(OC)cc2)c(OC)c1	-24.9	20.2	20.9	-9.2	6.7	31.5*
N#C/C(=C\c1cn(-c2ccccc2)nc1-c1cc2ccccc2o1)c1nc2ccccc2[nH]1	-7.3	3.6	2.2	-2.3	0.1	12.7
COc1cnc(-c2ccccn2)nc1Oc1ccc(Cl)cc1	16.0	24.4*	-0.1	-6.5	0.1	-1.3
O=C(/C=N/NC(=O)c1ccc(Cl)cc1Cl)c1ccccc1	-9.7	-16.4	2.7	14.1	3.6	11.1
COc1ccccc1N/C(N)=N/c1nc(C)cc(C)n1	2.1	-10.4	2.6	24.4	1.6	-12.3
Cc1cc(C(C)(C)C)cc(C)c1C[n+]1ccc2ccccc2c1	-13.5	5.8	0.5	-2.5	8.0	29.3*
CC(C)=CC(=O)N1CCC(n2nccc2NC(=O)CCc2ccccc2)CC1	-3.6	40.0*	1.9	6.9	0.1	1.5
Cc1ccccc1NS(=O)(=O)c1cc2c3c(c1)C(C)C(=O)N3CCC2 (centres undefined)	2.4	-10.9	0.6	20.4	1.3	1.5
Cc1c(C(=O)Nc2ccc3c(c2)OCCO3)sc2nc(-c3ccccc3)cn12	-11.2	9.1	30.4	-10.1	15.0	33.6*
Cc1ccc2c(c1)C(=O)N1[C@H]3c4cc(C)ccc4OC[C@@H]3[C@H](c3ccccc3)[C@]1(C)C(=O)N2	-14.8	14.2	0.7	-13.6	-0.3	29.2*
Fc1ccc(-c2cc3nc(-c4ccccc4)cc(N4CCN(CCN5CCOCC5)CC4)n3n2)cc1	-10.9	-13.6	33.3*	-2.3	10.0	11.0
CCC(Oc1ccccc1)C(=O)NCc1ccc(S(N)(=O)=O)cc1 (centres undefined)	20.4*	-2.8	1.3	12.0	0.2	-3.0
